Screening data (PubChem BioAssay)
TTR transcr act: activators of transthyretin transcription; activation, % at 16.7 µM; 92,000 compounds, 1.3% hits; SH-SY5Y TTR promoter Gaussia luciferase, luminescence; 100% = recombinant luciferase protein wells; AID 1117267;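 active means activation above the mean of all tested compounds plus 3 SD, cut at about 9.5% in these data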;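 further: cells exposed to compounds for one day before reading; 0% = median of all test compound wells on the plate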
TTR inh HuH7: decreases TTR transcription in HuH7 cells in activator counter-screen; shares compounds with TTR transcr act; HuH7 TTR promoter-Gaussia luciferase reporter, luminescence; inhibition, % at 16.7 µM; 1,100 compounds, 4% hits;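 active means average inhibition above the solvent-only control wells' mean plus 3 SD, cut at about 15% in these data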;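 further: 0% = cells with DMSO only and 100% = cells with inhibitor control FD; inhibitors lower well luminescence so higher value means more inhibition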
TTR act confirm: confirmation of human transthyretin transcription activators; shares compounds with TTR transcr act; SHSY5Y TTR promoter Gaussia luciferase, luminescence; 100% = purified Lucia enzyme wells, no cells; activation, % at 16.7 µM; 1,100 tested, under 10 active; AID 1117280;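 active means mean activation above a set limit taken from the earlier primary screen, cut at about 11% in these data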;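 further: 0% = DMSO-treated cells and 100% = recombinant Lucia luciferase without cells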
Numbers without * were called inactive. The full list was thinned out, with hits kept by preference.

SMILES | TTR transcr act | others
Cc1ccc([C@H]2C[C@]34CN(Cc5ccccc5)S(=O)(=O)[C@H]3C[C@H]2O4)cc1 | 0
O=C(Nc1ccc(F)cc1)OCc1cn(Cc2cccc(C(F)(F)F)c2)nn1 | -1
CCCCCN1C/C=C\C(c2ccc(OC)cc2)N(Cc2ccc(F)cc2)C(=O)C1 (stereo not drawn) | 2
CCCCC(=O)N[C@H]1CC[C@@]23CCCN2C(=O)CCC[C@H]3[C@H]1CCC | 1
Cc1ccc(N/C=C2\CCCCC2=O)c(C)c1 | 2
Cc1cc(C(=O)O)c(C)n1Cc1ccncc1 | -1
O=C(Nc1nc2ncccn2c1-c1ccccc1)c1ccc(F)cc1 | 0
O=C(CN(c1ccc(Cl)c(C(F)(F)F)c1)S(=O)(=O)c1ccccc1)N/N=C/c1cccc2c1OCCO2 | 10* | TTR inh HuH7=0;TTR act confirm=-1
CC(C)(O)[C@H](O)COc1c2ccoc2cc2oc(=O)ccc12 | 6
COC(=O)C1CN(Cc2ccccc2)CCS(=O)(=O)N1Cc1cccc(Cl)c1 (stereo not drawn) | 2
COCCNC(=O)c1ccc(N2CC3CC(C2)c2cccc(=O)n2C3)c(NC(=O)c2ccccc2Cl)c1 (stereo not drawn) | 2
CCOC(=O)[C@]12CCCC=C1N(CCCOC)C(=O)[C@@H]2CC(=O)NCc1cccc2ccccc12 | 1
NC(=O)CC(NC(=O)Cc1ccc(Br)cc1)c1ccc(NC2CCCCCC2)c([N+](=O)[O-])c1 (stereo not drawn) | 10* | TTR inh HuH7=-8;TTR act confirm=0
C[C@H]1[C@H](N(C)C)CC[C@@]23CCCN2C(=O)CCC[C@@H]13 | 3
CC(=O)NC1CCCCN(C(C)C)C1=O (stereo not drawn) | -1
O=C(NC(=S)N1CCN(c2ccc(F)cc2)CC1)C12CC3CC(CC(C3)C1)C2 | 18* | TTR inh HuH7=6;TTR act confirm=5
CCC(CC)NC(=O)O[C@H]1CC[C@@]23CCCN2C(=O)CCC[C@H]3C1 | -1
Cc1cc(NC(=O)C2CCCCC2)ncc1NC(=O)c1ccccn1 | 14* | TTR inh HuH7=1;TTR act confirm=-1
O=C(Oc1cccc2ccccc12)c1ccccc1 | 0
COc1ccc(COC[C@H](C)N2C[C@@H](C)[C@H](CN(C)S(=O)(=O)c3ccc(F)cc3)OCCCC[C@H](C)Oc3ccc(NC(=O)Nc4ccccc4)cc3C2=O)cc1 | -2
CCCCN1CN2CCc3ccccc3C2CS1(=O)=O (stereo not drawn) | 4
CC(/C=C/c1ccccc1)=N/NC(=O)C(O)c1ccccc1 (stereo not drawn) | 3
CC(NC(=O)C1CCC1)c1ccc(Br)cc1 (stereo not drawn) | 22* | TTR inh HuH7=-11;TTR act confirm=0
O=C(Nc1ccc(Br)cc1)OCCN1CCCC12CCC(c1ccccc1)CC2 (stereo not drawn) | -1
Cc1ccccc1NC(=O)c1ccccn1 | -1
SMILES | TTR transcr act | others
COc1ccccc1C(=O)n1ccc2ccc(-c3ccc4ccn(Cc5ccc(C#N)cc5)c4c3)cc21 | 3
COC(=O)c1[nH]c2cc(OC)ccc2c1NC(=O)CCN1CCN(c2cccc(C)c2C)CC1 | 22*
C1CCCN(CCCCN2CCCCCC2)CC1 | 10* | TTR inh HuH7=-10;TTR act confirm=0
O=C(Nc1ccc(OC(F)(F)F)cc1)Nc1c(-c2ccccc2)nc2ncccn12 | 0
O=C(C1CCCCC1)n1ccc2ccc(-c3ccc4ccn(Cc5ccccc5)c4c3)cc21 | 4
COC(=O)[C@]12C[C@H](CC(=O)NCCCCc3ccccc3)C(=O)N(CCc3ccc(OC)c(OC)c3)C1=C[C@H](C(C)C)O[C@@H]2C1CC1 | -2
Cc1cc(C(=O)OCC(=O)Nc2cccc(S(=O)(=O)N3CCOCC3)c2)c(C)o1 | 0
CCCN=C1N(CC)C[C@@H]2[C@@H]3C(=O)N(Cc4ccccc4)C(=O)[C@@H]3[C@](C)(C(=O)OC)N12 | 0
CCOC(=O)c1sc(N(Cc2ccccc2)C(=O)COC(=O)c2ccccc2O)nc1C | 13* | TTR inh HuH7=-14;TTR act confirm=1
O=C1CCCc2c1nc(-c1ccc(F)cc1)n2O | 9
CC(C)C[C@H](NC1(C(=O)NCCc2c[nH]c3ccccc23)CCN(C)CC1)C(=O)NCCCc1ccccc1 | -1
CC(C)c1ccc2[nH]c(O)c(N=NC(=O)c3ccc(CSc4nncn4C)cc3)c2c1 | 9
Cc1cc(C(=O)N2CCOCC2)n(-c2ccccc2)n1 | 0
Cc1cccc(C)c1NC(=O)c1ccc(OCc2c(C)noc2C)cc1 | -1
COc1cccc(NC(=O)NC2CCCCN(Cc3ccc(C)cc3)C2=O)c1 (stereo not drawn) | -2
CCN1CCCCC(NC(=O)COCc2ccccc2)C1=O (stereo not drawn) | -1
Cc1cc(C)n(C(C)CC(=O)N2CCc3ccccc32)n1 (stereo not drawn) | 1
COc1ccc(C(C)=O)cc1COC(=O)c1ccc(OCc2c(C)noc2C)cc1 | 1
CCCC(=O)OC[C@H]1CN([C@H](C)c2ccccc2)S(=O)(=O)c2c(F)cccc2O1 | -2
O=C(NCCc1nc2ccccc2[nH]1)/C(=C/c1ccco1)NC(=O)c1ccc(Br)cc1 | -1
C=C(C)[C@@H](O)COc1c2ccoc2cc2oc(=O)ccc12 | 10* | TTR inh HuH7=-6;TTR act confirm=0
COc1ccc(-c2nc(SCC(=O)NC3CCCC3)c(-c3ccc(OC)cc3)[nH]2)cc1 | -1
O=C(NNC(=O)c1ccco1)c1ccc(NS(=O)(=O)c2cccs2)cc1 | 14* | TTR inh HuH7=-8;TTR act confirm=0
O=C(NCCCNC(=O)c1cnccn1)c1ccc(Cl)cc1 | 4
O=C(OCCNC(=O)c1cc2ccccc2oc1=O)c1cccnc1 | 12*
SMILES | TTR transcr act | others
COC(=O)[C@]12C[C@H](CC(=O)N3CCCCC3)C(=O)N(Cc3cccc4ccccc34)C1=C[C@H](C(C)C)O[C@@H]2C1CC1 | -2
COP(=O)(O)CCOCCC(CC(C)C)NC(=O)OCc1ccccc1 (stereo not drawn) | 1
COc1ccc(Cl)cc1NC(=O)c1cc(C2CC2)on1 | -1
COC(=O)c1cnc(NNC(=O)c2ccc([N+](=O)[O-])cc2)nc1C(F)(F)F | 4
COC(=O)c1ccc(Cn2ccc3ccc(-c4ccc5ccn(C(=O)c6ccccc6C)c5c4)cc32)cc1 | 0
COC1OC(COCc2ccccc2)C2OC(C)(C)OC2C1O (stereo not drawn) | 0
CN1CCC(N2CCN(C3CN(Cc4ccc(F)cc4)S(=O)(=O)C3)CC2)CC1 (stereo not drawn) | 12* | TTR inh HuH7=-7;TTR act confirm=0
O=C1N(CC[C@@H](O)c2ccccc2)CCC12CCC(c1ccccc1)CC2 (stereo partly drawn) | 0
CCCCCCCCN1C(=O)[C@@H](CC(=O)N2CCCC2)C[C@@]2(C(=O)OC)C1=C[C@H](C(C)C)O[C@@H]2C1CC1 | -2
CC(C)C[C@H]1COc2cccc(F)c2S(=O)(=O)N1Cc1cn(CCC2OCCCO2)nn1 | 2
CCOC(=O)[C@@]12CCCC=C1N(CCc1ccc(Cl)cc1)C(=O)[C@H]2CC(=O)NCCc1ccccc1OC | -2
COc1ccc(N(C(=O)c2ccco2)C(C(=O)NC2CCCCC2)c2ccccc2)cc1 (stereo not drawn) | -1
CN(C)[C@@H]1CCN(c2cccc3c2S(=O)(=O)N(C2CC2)CCCO3)C1 | 0
COc1ccc(CN[C@@H]2CC[C@@]34CCCN3C(=O)CCC[C@H]4C2)cc1 | -2
Oc1ccccc1N1CCN(c2nnnn2-c2ccccc2)CC1 | 0
Cc1cc(C(=O)NCCCN2CCOCC2)n(-c2ccccc2)n1 | 17* | TTR inh HuH7=-3;TTR act confirm=0
Cc1noc(C)c1NC(=O)Nc1ccc2c(c1)C(=O)N([C@H](C)CO)C[C@H](C)[C@@H](CN(C)S(=O)(=O)c1ccc(F)cc1)O2 | 7
O=C(CCc1ccccc1-c1ccccc1CCNC(=O)c1cccc(F)c1)NCc1ccccc1 | 0
CCn1c(=O)n2n(c1=O)[C@H]1C[N+](Cc3ccc4c(c3)OCO4)=C(N)NC1=C(C)C2 | 1
